Bioassay records (PubChem BioAssay)
Many of the other results were omitted from the sample, so hits are more common in it than they were.
mHTT-CaM PPI inh: inhibitors of human mutant huntingtin-calmodulin interaction; actives 3.6% (n = 190,000); AID 1671202; P42858; AlphaScreen His-mHTT/GST-CaM binding, luminescence; inhibition, % at 15 µM;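 also: 0% = both proteins with DMSO and 100% = one protein alone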
Pf apPOL inh: Pf-apPOL DNA polymerase inhibition; actives 0.25% (n = 210,000); Recombinant Pf-apPOL, molecular beacon fluorescence, 1.5 h; AID 1794808; inhibition, % at 10 µM
* marks the source's active call; other numbers are inactive results; nt = no result shown. Rule as the data show it: active = inhibition above about 50%; inactive = the rest.

SMILES	mHTT-CaM PPI inh	Pf apPOL inh
COc1cc(OC)cc(N2C=C(C#N)S(=O)(=O)c3ccc(C)cc32)c1	-8	-1
CCc1nc(-c2ccc(C(=O)N3CCc4ccccc4C3)cc2)cs1	60*	-1
N#Cc1cccc(Cn2ccn3cncc3c2=O)c1	-4	-2
CCOc1cc(C(c2c(C)[nH][nH]c2=O)c2c(C)[nH][nH]c2=O)ccc1O	7	2
CCCc1cc(=O)oc2cc(OCc3ccccc3F)ccc12	-15	-3
CN1CCN(CCC(=O)Nc2ccc3c(c2)OCCO3)CC1	-26	-7
CCc1noc(C2CCCCN2Cc2nc(-c3ccsc3)no2)n1 (stereo unspecified)	-5	-4
Cc1ccc(CNS(=O)(=O)c2ccc3[nH]c4c(c3c2)CCCC4)o1	50*	-4
CCN(CC)c1ccc(N=Cc2ccc(O)cc2)cc1	86*	-8
O=C(Nc1ccc(Cl)c(Cl)c1)c1ccc(F)c(S(=O)(=O)NCCc2ccccc2)c1	71*	5
COc1cccc(-c2noc(CCN)n2)c1	-2	-4
O=C(O)CC(c1ccccc1)c1ccccc1O (stereo unspecified)	-5	1
CCc1ccc(N2CC(C(=O)N3CCN(C4CCCC4)CC3)CC2=O)cc1 (stereo unspecified)	3	-3
CCCc1ccc(OCC(O)CN2CCCC2)cc1 (stereo unspecified)	-3	-1
COc1ccc(C=C2Oc3c(ccc4c3CN(Cc3ccco3)CO4)C2=O)c(OC)c1OC	66*	-24
Cc1onc(-c2ccccc2)c1C1=N/C(=C\C(Cl)=C\c2ccccc2)C(=O)O1	1	-8
Cc1nn(-c2ccccc2)nc1C(=O)ON1C(=O)C2C3C=CC(O3)C2C1=O (stereo unspecified)	nt	-72
COc1ccc2c(c1)C1C=CCC1C(C(=O)O)N2 (stereo unspecified)	100*	2
O=C(Nc1ccc(C(F)(F)F)cc1)O[C@@H]1C[C@H]2C[C@@H]1[C@H]1CCCCN1C2	73*	-9
O=C(O)c1ccc(N2N=C(C(F)(F)F)/C(=C/c3ccc(-c4ccccc4[N+](=O)[O-])o3)C2=O)cc1	50*	2
CCn1cc(S(=O)(=O)N2CCC(c3cnn(-c4ccc(C)cc4)c3)CC2)cn1	-12	-4
COc1ccccc1C1CC(c2cccc(F)c2)=NN1C(=O)CN1CCN(C)CC1 (stereo unspecified)	99*	0
CC(C)C1N=C(c2ccc3c(c2)OCO3)CC(c2cc(Cl)ccc2O)N1 (stereo unspecified)	67*	-1
O=C(CN1CCN(c2ccc([N+](=O)[O-])c(N3CCOCC3)c2)CC1)N1CCOCC1	8	-4
CC1=C(C(=O)Nc2ccccc2Cl)C2(CCCCC2)OC1=O	-7	-4
SMILES	mHTT-CaM PPI inh	Pf apPOL inh
COCCNC(=O)c1cnn2c(C)c(Cc3cccc(Cl)c3)c(C)nc12	45	-12
O=C(O)C1CCCN1C(=O)Cc1ccccc1 (stereo unspecified)	-7	-9
Cn1c(C(=O)NC(C)(C)C)cc2c1CCN(Cc1cccc(F)c1)C2	16	-4
Cc1ccc(N2C(=O)CSC2c2ccccc2F)cc1F (stereo unspecified)	-17	1
Brc1ccc2c(c1)C1CC(c3cccs3)=NN1C1(CCCC1)O2 (stereo unspecified)	72*	-3
Cc1cc(I)cc2c1NC(C(=O)O)C1CC=CC21 (stereo unspecified)	-1	1
O=C(Nc1cccc(-c2nc3ccccc3o2)c1)c1cccnc1Cl	0	74*
COc1ccc(C(CCN2CCCC2)c2c(OC)cc(OC)c3c(-c4ccccc4)cc(=O)oc23)cc1 (stereo unspecified)	98*	-12
Cc1cc(C)c(C)c(S(=O)(=O)N2CCN(C)CC2)c1C	-4	-3
O=S(=O)(O)c1cc(-c2nnc(-c3ccccn3)nc2-c2ccc(S(=O)(=O)O)o2)co1	100*	nt
Cc1ccc(CNC(=O)CN(C)S(=O)(=O)c2ccc3[nH]c4c(c3c2)CCCC4)cc1	32	-1
Oc1ccc(N=Cc2ccc(OCc3ccccc3)cc2)cc1	35	0
CCC(=O)NCc1nc2c(n1CC)CN(S(=O)(=O)c1cccc(F)c1)CC2	1	-8
CCS(=O)(=O)N1CCN(c2nc(C)nc(C)c2Cc2ccc(Cl)cc2)CC1	53*	1
CCCC(=O)N1CCCC(c2ccnc(Nc3cccc(F)c3)n2)C1 (stereo unspecified)	62*	-1
CCc1oc2cc(O)ccc2c(=O)c1-c1nc2ccccc2n1C	0	-2
CC1=C(C(=O)Nc2ccccn2)C(c2ccc(N(C)C)cc2)n2ncnc2N1 (stereo unspecified)	4	-3
CC1CCN(C(=O)c2sc3cccc(F)c3c2Cl)CC1	-28	-1
Cc1nc(Nc2ccc(O)cc2)nc(Nc2ccc(O)cc2)c1[N+](=O)[O-]	57*	0
NS(=O)(=O)c1ccc(Nc2nc(-c3cccnc3)cs2)cc1	21	-3
COc1ccccc1/C=C1\C(=O)NN(c2ccccc2)C1=O	-1	-4
